Assay [1] concerns the target human Adrenergic, Alpha 2A Receptor (Adra2A), ADRA2A (gene 150) (UniProt P08913). As to the kind of experiment: NVS_GPCR_hAdra2A: NovaScreen (NVS) G Protein-Coupled Receptor Assay for human Adrenergic, Alpha 2A Receptor (Adra2A) (AID 2283257). The essentials:
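Displacement of a specific radioligand from HT29 membrane protein was counted by filter scintillation after 1 h. Compounds were screened in duplicate at 25 uM, and actives were retested in concentration series. Fitting was positive-direction against DMSO.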

The target of assay [2] is human Adrenergic, Alpha 2c Receptor (Adra2C), ADRA2C (gene 152) (UniProt P18825). As to the kind of experiment: NVS_GPCR_hAdra2C: NovaScreen (NVS) G Protein-Coupled Receptor Assay for human Adrenergic, Alpha 2c Receptor (Adra2C) (AID 2283259). An outline of the steps: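 Screened first in duplicate at 25 uM, with actives then run as concentration series. Membranes from Sf9 cells were exposed for 1 h, and displacement of radioligand was counted after filtration, using DMSO as baseline.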

For assay [3], the target named is rat Constitutive Nitric Oxide Synthase (CNOS), Nos1 (gene 24598) (UniProt P29476). As to the kind of experiment: NVS_ENZ_rCNOS: NovaScreen (NVS) Enzymatic Assay for rat Constitutive Nitric Oxide Synthase (CNOS) (AID 2283236). The essentials: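 Single 25 uM duplicate screen, then concentration series to 50 uM for chemicals meeting threshold. Rat brain membrane-derived CNOS activity detected radiometrically by filtration and scintillation counting, 1 h after compound addition; DMSO as baseline.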

Assay [4] deals with human Serotonin, 5-Hydroxytryptamine Receptor 5A (5HT5A), HTR5A (gene 3361) (UniProt P47898). As to the kind of experiment: NVS_GPCR_h5HT5A: NovaScreen (NVS) G Protein-Coupled Receptor Assay for human Serotonin, 5-Hydroxytryptamine Receptor 5A (5HT5A) (AID 2283251). An outline of the steps: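 Membranes from HEK293 cells, radioligand binding read by filtration and scintillation after 1 h. Single-concentration duplicate testing at 25 uM, then concentration-response for actives; positive-direction fitting relative to DMSO.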

For assay [5], the target named is guinea pig Opioid, Kappa 1 Receptor (OpiateK), OPRK1 (gene 100135587) (UniProt P41144). As to the kind of experiment: NVS_GPCR_gOpiateK: NovaScreen (NVS) G Protein-Coupled Receptor Assay for guinea pig Opioid, Kappa 1 Receptor (OpiateK) (AID 2283252).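 Note: radioligand displacement from kappa opioid receptor in guinea pig cerebellar membranes; active means reduced radioligand binding relative to DMSO.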 An outline of the steps:
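Radioligand competition binding using guinea pig cerebellum membrane fraction; 2 h exposure; filter radiodetection. Single concentration 25 uM (duplicate), follow-up concentration-response for actives.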

The target in assay [6] is human Adenosine A1 Receptor (AdoRA1), ADORA1 (gene 134) (UniProt P30542). As to the kind of experiment: NVS_GPCR_hAdoRA1: NovaScreen (NVS) G Protein-Coupled Receptor Assay for human Adenosine A1 Receptor (AdoRA1) (AID 2283254). An outline of the steps:
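Radioligand binding was run on human cortical membranes, cell-free, with filter-based scintillation counting 1 h after dosing. The primary screen was duplicate at 25 uM, followed by concentration series. Signal loss versus DMSO was fitted positive-direction.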

In assay [7] the target is human Serotonin, 5-Hydroxytryptamine Receptor 7 (5HT7), HTR7 (gene 3363) (UniProt P34969). As to the kind of experiment: NVS_GPCR_h5HT7: NovaScreen (NVS) G Protein-Coupled Receptor Assay for human Serotonin, 5-Hydroxytryptamine Receptor 7 (5HT7) (AID 2283255).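 Note: hits reduce specific radioligand binding relative to DMSO.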 The essentials: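 Filter-bound radioactivity counted after 1 h, with loss of specific radioligand binding fitted against DMSO. Membrane protein came from CHO cells expressing human 5HT7. Chemicals were tested first at 25 uM in duplicate, then in concentration series if active.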

For assay [8], the target named is human Adenosine A2a Receptor (AdoRA2a), ADORA2A (gene 135) (UniProt P29274). As to the kind of experiment: NVS_GPCR_hAdoRA2a: NovaScreen (NVS) G Protein-Coupled Receptor Assay for human Adenosine A2a Receptor (AdoRA2a) (AID 2283256). An outline of the steps:
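HEK293-derived receptor preparation, radioligand displacement, 1.5 h, filtration + scintillation read. Loss of bound signal scored vs DMSO. Single-point 25 uM in duplicate first, then concentration-response for actives.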

Assay [9] deals with sheep Cyclooxygenase-1 (Cox1), PTGS1 (gene 443551) (UniProt P05979). As to the kind of experiment: NVS_ENZ_oCOX1: NovaScreen (NVS) Enzymatic Assay for sheep Cyclooxygenase-1 (Cox1) (AID 2283239).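 Note: actives reduce cyclooxygenase activity so potencies are for inhibitors.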 The essentials:
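Ovine seminal vesicle extract; absorbance (colorimetric) enzyme read-out at 0.66 h post-dose. Primary: single conc 25 uM, duplicate. Follow-up: concentration series on actives. Activity = signal loss vs DMSO baseline.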

In assay [10] the test system is guinea pig Leukotriene B4 Receptor (LTB4), gene 100379538. As to the kind of experiment: NVS_GPCR_gLTB4: NovaScreen (NVS) G Protein-Coupled Receptor Assay for guinea pig Leukotriene B4 Receptor (LTB4) (AID 2283247). The essentials: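 Membranes from guinea pig spleen incubated 2 h with radioligand and compound; bound counts measured by filtration and scintillation. Screened first at 25 uM in duplicate, then actives titrated to a 50 uM top concentration relative to DMSO.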

Assay [11] has as its system bovine Histamine 1 Receptor (H1), gene 281231. As to the kind of experiment: NVS_GPCR_bH1: NovaScreen (NVS) G Protein-Coupled Receptor Assay for bovine Histamine 1 Receptor (H1) (AID 2283246). The essentials:
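Hits from a 25 uM duplicate primary screen were retested in concentration series (top 50 uM); binding measured as scintillation-counted displacement of radioligand from bovine cerebellar membranes after 1 h, normalised to DMSO.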

For assay [12], the target named is guinea pig Leukotriene D4 Receptor (LTD4), CYSLTR1 (gene 100135514) (UniProt Q2NNR5). As to the kind of experiment: NVS_GPCR_gLTD4: NovaScreen (NVS) G Protein-Coupled Receptor Assay for guinea pig Leukotriene D4 Receptor (LTD4) (AID 2283248). The essentials:
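Guinea pig lung membrane preparation; bound radioligand measured by filter scintillation after 1 h, loss of signal versus DMSO marking displacement. Compounds tested at 25 uM in duplicate, hits retested to max 50 uM.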

The target of assay [13] is human Adrenergic, Beta 1 Receptor (Adrb1), ADRB1 (gene 153) (UniProt P08588). As to the kind of experiment: NVS_GPCR_hAdrb1: NovaScreen (NVS) G Protein-Coupled Receptor Assay for human Adrenergic, Beta 1 Receptor (Adrb1) (AID 2283258). The essentials:
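Membranes/protein extracted from human neuroepithelioma cells, radioligand competition binding read by filtration and scintillation 2 h post-dose. Single 25 uM duplicate screen, then concentration-response follow-up; DMSO as negative control.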

Assay [14] has as its target bovine Dopamine Receptor (DR), Non-selective Binding, DRD1 (gene 281125) (UniProt Q95136). As to the kind of experiment: NVS_GPCR_bDR_NonSelective: NovaScreen (NVS) G Protein-Coupled Receptor Assay for bovine Dopamine Receptor (DR), Non-selective Binding (AID 2283241). The essentials:
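Filter-based radioligand binding with bovine striatal membrane, incubated 1 h; DMSO as negative baseline. Initial duplicate single-point test at 25 uM preceded concentration series for actives.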

For assay [15], the system named is bovine Angiotensin II Receptor Type 2 (AT2), gene 407157. As to the kind of experiment: NVS_GPCR_bAT2: NovaScreen (NVS) G Protein-Coupled Receptor Assay for bovine Angiotensin II Receptor Type 2 (AT2) (AID 2283240). An outline of the steps: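 Radioligand displacement on bovine cerebellar membranes, 1 hour incubation, filter-based scintillation counting; loss of signal vs DMSO. Duplicate single-point screen at 25 uM, then concentration-response to 50 uM maximum.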

For assay [16], the target named is human Serotonin, 5-Hydroxytryptamine Receptor 2A (5HT2A), HTR2A (gene 3356) (UniProt P28223). As to the kind of experiment: NVS_GPCR_h5HT2A: NovaScreen (NVS) G Protein-Coupled Receptor Assay for human Serotonin, 5-Hydroxytryptamine Receptor 2A (5HT2A) (AID 2283249). The essentials: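 Radioligand displacement on human cortex tissue extract, counted by filtration and scintillation 1.5 h post-dosing. Initial single-concentration screen at 25 uM in duplicate, concentration series in follow-up; DMSO as baseline.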

Assay [17] has as its system guinea pig Muscarinic, Peripheral (Mperiperal) Receptor, Non-selective Binding, gene 100379235. As to the kind of experiment: NVS_GPCR_gMPeripheral_NonSelective: NovaScreen (NVS) G Protein-Coupled Receptor Assay for guinea pig Muscarinic, Peripheral (Mperiperal) Receptor, Non-selective Binding (AID 2283250). The essentials:
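Screened in duplicate at 25 uM, hits retested in concentration series to 50 uM max, using bladder membrane radioligand displacement from guinea pig. Filtration and scintillation counting 1 h post-dose, fitted relative to DMSO.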

The target in assay [18] is human Serotonin, 5-Hydroxytryptamine Receptor 6 (5HT6), HTR6 (gene 3362) (UniProt P50406). As to the kind of experiment: NVS_GPCR_h5HT6: NovaScreen (NVS) G Protein-Coupled Receptor Assay for human Serotonin, 5-Hydroxytryptamine Receptor 6 (5HT6) (AID 2283253). An outline of the steps:
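Filter scintillation counting of radioligand displacement from HEK293-expressed 5HT6, 1 hour post-dose, with loss of signal relative to DMSO. Single 25 uM duplicates first, with concentration series for confirmation.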

The target of assay [19] is Adenosine receptor A1 (Bos taurus) (UniProt P28190). As to the kind of experiment: NVS_GPCR_bAdoR_NonSelective: NovaScreen (NVS) G Protein-Coupled Receptor Assay for bovine Adenosine Receptor (AdoR), Non-selective Binding (AID 2283244). The essentials: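 Cell-free binding with membranes from bovine striatum: radioligand displaced by test chemical, read after 1 h by filtration and scintillation. Single-point 25 uM duplicate primary, 50 uM top concentration in follow-up curves, DMSO baseline.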

Structures are written as SMILES. Records with an inconclusive call do not appear. The source made the active and inactive calls. Rule for the calls: active = hit-call score of the fitted dose curve at least 0.9, where 1 is the maximum; inconclusive = response in the unintended direction; inactive = score below 0.9.

Chain of human Adrenergic, Alpha 2c Receptor (Adra2C), ADRA2C (gene 152) (P18825 whole entry, looked up): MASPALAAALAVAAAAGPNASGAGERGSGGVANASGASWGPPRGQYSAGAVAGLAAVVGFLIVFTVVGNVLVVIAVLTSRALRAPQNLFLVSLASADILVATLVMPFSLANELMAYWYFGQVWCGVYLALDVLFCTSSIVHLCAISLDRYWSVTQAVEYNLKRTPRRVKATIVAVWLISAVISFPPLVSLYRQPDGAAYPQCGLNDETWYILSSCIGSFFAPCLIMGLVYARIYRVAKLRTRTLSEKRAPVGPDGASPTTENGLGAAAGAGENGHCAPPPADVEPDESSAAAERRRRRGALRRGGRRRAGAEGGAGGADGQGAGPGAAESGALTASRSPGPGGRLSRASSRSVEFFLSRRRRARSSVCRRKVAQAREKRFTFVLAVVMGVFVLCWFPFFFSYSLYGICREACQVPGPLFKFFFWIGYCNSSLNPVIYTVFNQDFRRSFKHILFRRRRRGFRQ
Chain of human Adenosine A2a Receptor (AdoRA2a), ADORA2A (gene 135) (P29274 whole entry, looked up): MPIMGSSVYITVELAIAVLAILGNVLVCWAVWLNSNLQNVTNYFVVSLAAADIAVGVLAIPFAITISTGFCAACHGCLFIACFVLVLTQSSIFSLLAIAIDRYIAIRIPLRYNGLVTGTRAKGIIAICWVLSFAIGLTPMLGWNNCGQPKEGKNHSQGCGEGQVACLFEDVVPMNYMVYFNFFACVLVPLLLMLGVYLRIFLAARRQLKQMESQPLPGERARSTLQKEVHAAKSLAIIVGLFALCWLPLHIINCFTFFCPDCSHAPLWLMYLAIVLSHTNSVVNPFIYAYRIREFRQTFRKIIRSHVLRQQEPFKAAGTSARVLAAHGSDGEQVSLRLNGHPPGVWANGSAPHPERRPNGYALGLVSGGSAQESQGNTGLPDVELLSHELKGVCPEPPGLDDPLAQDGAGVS
Chain of human Serotonin, 5-Hydroxytryptamine Receptor 5A (5HT5A), HTR5A (gene 3361) (P47898 whole entry, looked up): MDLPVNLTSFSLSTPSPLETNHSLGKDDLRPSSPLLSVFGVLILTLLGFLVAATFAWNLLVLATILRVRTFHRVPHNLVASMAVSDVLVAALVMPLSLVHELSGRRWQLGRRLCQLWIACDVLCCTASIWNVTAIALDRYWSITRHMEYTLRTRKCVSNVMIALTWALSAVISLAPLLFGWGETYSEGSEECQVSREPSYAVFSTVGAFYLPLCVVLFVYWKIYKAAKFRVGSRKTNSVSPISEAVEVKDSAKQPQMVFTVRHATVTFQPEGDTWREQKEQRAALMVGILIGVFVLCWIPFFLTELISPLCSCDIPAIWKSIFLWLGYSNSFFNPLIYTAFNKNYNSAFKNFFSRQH
Chain of guinea pig Opioid, Kappa 1 Receptor (OpiateK), OPRK1 (gene 100135587) (P41144 whole entry, looked up): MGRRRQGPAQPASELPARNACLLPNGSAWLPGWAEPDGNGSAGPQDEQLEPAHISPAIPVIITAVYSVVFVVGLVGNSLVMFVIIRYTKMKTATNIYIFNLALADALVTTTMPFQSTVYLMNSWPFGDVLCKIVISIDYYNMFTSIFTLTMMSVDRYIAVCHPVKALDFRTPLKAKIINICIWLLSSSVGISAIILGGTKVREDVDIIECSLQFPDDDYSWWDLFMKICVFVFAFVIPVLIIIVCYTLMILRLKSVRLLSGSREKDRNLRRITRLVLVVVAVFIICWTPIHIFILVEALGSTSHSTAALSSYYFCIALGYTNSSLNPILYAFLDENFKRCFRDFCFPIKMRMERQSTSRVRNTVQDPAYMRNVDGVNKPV
Chain of human Adrenergic, Beta 1 Receptor (Adrb1), ADRB1 (gene 153) (P08588 whole entry, looked up): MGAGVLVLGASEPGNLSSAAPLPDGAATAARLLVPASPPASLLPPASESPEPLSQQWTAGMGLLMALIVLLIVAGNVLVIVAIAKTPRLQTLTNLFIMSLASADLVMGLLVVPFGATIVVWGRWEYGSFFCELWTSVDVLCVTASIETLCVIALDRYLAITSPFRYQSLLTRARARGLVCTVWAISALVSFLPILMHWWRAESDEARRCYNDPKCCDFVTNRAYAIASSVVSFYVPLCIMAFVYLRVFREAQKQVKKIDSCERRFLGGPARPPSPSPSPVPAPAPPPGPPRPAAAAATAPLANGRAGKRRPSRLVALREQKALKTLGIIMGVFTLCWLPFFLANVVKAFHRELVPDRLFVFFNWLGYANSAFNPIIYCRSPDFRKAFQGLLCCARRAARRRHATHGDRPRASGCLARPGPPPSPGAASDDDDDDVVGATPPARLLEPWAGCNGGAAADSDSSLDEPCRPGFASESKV
Chain of guinea pig Leukotriene D4 Receptor (LTD4), CYSLTR1 (gene 100135514) (Q2NNR5 whole entry, looked up): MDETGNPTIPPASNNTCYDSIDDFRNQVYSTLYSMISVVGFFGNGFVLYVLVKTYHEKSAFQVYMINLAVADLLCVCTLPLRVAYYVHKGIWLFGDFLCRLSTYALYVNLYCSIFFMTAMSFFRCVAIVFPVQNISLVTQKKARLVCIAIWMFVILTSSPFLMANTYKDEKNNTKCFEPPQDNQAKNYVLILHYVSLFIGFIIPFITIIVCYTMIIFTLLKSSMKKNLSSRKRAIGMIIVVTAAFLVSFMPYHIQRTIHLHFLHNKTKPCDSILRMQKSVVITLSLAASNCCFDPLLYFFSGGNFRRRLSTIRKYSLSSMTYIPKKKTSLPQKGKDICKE
Chain of human Adenosine A1 Receptor (AdoRA1), ADORA1 (gene 134) (P30542 whole entry, looked up): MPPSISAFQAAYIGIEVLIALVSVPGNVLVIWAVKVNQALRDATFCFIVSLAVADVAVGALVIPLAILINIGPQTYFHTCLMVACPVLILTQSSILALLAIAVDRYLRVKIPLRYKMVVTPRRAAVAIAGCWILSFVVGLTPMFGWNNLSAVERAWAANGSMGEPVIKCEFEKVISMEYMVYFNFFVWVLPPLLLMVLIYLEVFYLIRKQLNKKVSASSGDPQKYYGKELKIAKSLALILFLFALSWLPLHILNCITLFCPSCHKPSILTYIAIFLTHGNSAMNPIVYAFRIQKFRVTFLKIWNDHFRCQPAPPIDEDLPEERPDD
Chain of human Serotonin, 5-Hydroxytryptamine Receptor 6 (5HT6), HTR6 (gene 3362) (P50406 whole entry, looked up): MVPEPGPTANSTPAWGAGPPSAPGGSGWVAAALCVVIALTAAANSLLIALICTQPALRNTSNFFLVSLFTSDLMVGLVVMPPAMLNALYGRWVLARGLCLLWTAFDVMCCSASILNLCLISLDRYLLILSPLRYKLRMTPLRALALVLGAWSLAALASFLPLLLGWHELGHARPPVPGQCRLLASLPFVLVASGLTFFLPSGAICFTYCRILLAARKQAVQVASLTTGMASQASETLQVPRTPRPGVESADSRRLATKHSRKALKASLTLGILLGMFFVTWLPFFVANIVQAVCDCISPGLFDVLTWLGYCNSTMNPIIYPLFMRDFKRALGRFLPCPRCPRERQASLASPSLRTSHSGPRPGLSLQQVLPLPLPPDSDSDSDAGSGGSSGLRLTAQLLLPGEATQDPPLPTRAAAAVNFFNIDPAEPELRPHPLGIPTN
Chain of human Adrenergic, Alpha 2A Receptor (Adra2A), ADRA2A (gene 150) (P08913 whole entry, looked up): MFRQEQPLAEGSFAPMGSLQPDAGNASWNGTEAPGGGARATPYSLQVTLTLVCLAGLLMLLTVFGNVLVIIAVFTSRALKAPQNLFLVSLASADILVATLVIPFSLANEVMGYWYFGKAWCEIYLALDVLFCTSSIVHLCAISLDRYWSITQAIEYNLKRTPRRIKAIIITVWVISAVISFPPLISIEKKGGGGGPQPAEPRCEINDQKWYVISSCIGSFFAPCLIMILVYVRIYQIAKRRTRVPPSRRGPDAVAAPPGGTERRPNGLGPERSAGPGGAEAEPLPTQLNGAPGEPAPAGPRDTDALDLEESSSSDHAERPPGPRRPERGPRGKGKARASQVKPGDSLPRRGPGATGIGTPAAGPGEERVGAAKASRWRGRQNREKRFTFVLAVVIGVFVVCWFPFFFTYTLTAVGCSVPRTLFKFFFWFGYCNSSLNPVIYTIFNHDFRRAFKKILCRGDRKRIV
Chain of human Serotonin, 5-Hydroxytryptamine Receptor 7 (5HT7), HTR7 (gene 3363) (P34969 whole entry, looked up): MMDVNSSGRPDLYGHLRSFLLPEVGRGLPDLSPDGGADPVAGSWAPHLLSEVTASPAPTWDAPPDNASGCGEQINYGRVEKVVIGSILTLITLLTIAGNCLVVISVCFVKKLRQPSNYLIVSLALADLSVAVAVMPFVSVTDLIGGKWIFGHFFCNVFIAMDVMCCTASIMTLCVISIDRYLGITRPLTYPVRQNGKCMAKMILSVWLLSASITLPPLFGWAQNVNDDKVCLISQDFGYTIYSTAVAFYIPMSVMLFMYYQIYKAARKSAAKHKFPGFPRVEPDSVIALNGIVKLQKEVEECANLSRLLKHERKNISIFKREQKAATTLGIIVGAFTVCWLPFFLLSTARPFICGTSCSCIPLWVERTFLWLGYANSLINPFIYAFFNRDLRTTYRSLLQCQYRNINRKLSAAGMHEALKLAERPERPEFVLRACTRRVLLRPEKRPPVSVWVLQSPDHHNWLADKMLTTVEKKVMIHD
Chain of sheep Cyclooxygenase-1 (Cox1), PTGS1 (gene 443551) (P05979 whole entry, looked up): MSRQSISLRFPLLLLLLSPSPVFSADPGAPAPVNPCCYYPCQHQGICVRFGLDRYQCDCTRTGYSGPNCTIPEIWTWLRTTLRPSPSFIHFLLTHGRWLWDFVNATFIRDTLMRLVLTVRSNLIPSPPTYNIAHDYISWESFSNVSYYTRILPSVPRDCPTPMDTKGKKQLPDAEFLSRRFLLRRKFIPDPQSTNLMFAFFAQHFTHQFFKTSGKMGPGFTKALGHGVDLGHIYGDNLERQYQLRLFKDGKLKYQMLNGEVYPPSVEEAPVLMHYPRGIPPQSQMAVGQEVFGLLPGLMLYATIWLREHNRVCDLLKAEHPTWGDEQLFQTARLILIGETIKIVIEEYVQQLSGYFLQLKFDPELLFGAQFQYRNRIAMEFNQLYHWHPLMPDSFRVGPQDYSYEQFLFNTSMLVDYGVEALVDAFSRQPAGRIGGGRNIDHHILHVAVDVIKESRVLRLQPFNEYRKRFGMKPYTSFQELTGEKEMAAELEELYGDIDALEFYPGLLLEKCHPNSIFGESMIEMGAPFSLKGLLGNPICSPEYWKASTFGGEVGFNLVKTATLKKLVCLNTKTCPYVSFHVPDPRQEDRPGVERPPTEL

Usually AC50 stands for the midpoint of the concentration-response curve, whichever way the signal moves. For `O=C(O)c1ccc2c(c1)nc(C(=O)NC1CCN(C3CC3)CC1)n2Cc1cc(-c2ccc(Cl)s2)on1`, the AC50 in assay [1] is 0.308 µM (active). For the same compound, the compound was classed as inactive in [2].
As to `O=S(=O)(O)c1ccc(N=Nc2c(O)ccc3cc(S(=O)(=O)O)ccc23)cc1`, the AC50 is 25 µM (active) in [3] and 35 µM (active) in assay [8]. Also, the compound was called inactive in assay [4], in assay [5], in [6], in assay [7] and in [1].
Consider `CC[C@H](C)C(=O)O[C@H]1C[C@H](O)C=C2C=C[C@H](C)[C@H](CC[C@@H](O)C[C@@H](O)CC(=O)O)[C@H]21`, for which the call in [9] was inactive. Also, the AC50 in assay [10] is 0.328 µM (active).
For `NC(=O)N1c2ccccc2C=Cc2ccccc21`, the compound was classed as inactive in [11]. The AC50 in assay [6] is 7.33 µM (active).
On to `CCCCCCCCCCCCCCCCOS(=O)(=O)O`, for which the AC50 in assay [12] is 4.26 µM (active); in [4] it was 20.6 µM (active); in [7], 15.6 µM (active); in assay [13] it was 3.47 µM (active); in assay [2] it was 3.6 µM (active).
For `COS(C)(=O)=O`, the result in assay [14] was inactive.
Take `c1ccc(C(O[C@@H]2CCCN(CCc3ccc4c(c3)OCO4)C2)c2ccccc2)cc1`: the compound was classed as inactive in [15]. Further, the AC50 in assay [14] is 10.6 µM (active); in [16] it was 10.1 µM (active); in assay [17], 0.0261 µM (active); in assay [4] it was 25 µM (active); in assay [5], 3.06 µM (active); in assay [18], 25 µM (active). In addition, the AC50 in assay [6] was 20.7 µM (active); in assay [7], 0.99 µM (active); in assay [1], 18 µM (active); in assay [13] it was 25 µM (active); in assay [2], 2.51 µM (active).
As for `OC(CCl)CCl`, in assay [1], the AC50 was 25 µM (active).
Take `Cc1nc(-c2ccccn2)ncc1C(=O)Nn1cc(C)c2cc(F)ccc21`: in [9], the compound was called inactive.
`CCCCCCCCCC`: the outcome in assay [11], in assay [16], in assay [17], in [4], in assay [18] and in assay [6] was inactive. The compound was classed as inactive in assay [7], in assay [8], in assay [13] and in [2].
As to `COCc1nnc(-c2ccc[n+]([O-])c2)n1-c1c(Cl)c(Cl)cc2[nH]c(=O)c(=O)[nH]c12`, the call in assay [10], in assay [12], in assay [18] and in assay [8] was inactive. In assay [6], the AC50 is 32.2 µM (active).
For the compound `CC(C)c1nnc2ccc(-c3ocnc3-c3cc(F)ccc3F)cn12`, in assay [12], the result was inactive.
`O=C(O)c1cccc(C(=O)O)c1`: the compound was classed as inactive in assay [9].
Consider `CCCCCCCCN(C)C`, for which the call in [3], in [17] and in assay [18] was inactive. Also, the AC50 in assay [7] was 6.63 µM (active).
Take `CCCOc1ccc(S(=O)(=O)N2CCN(CC)CC2)cc1-c1nc2c(CC)n(Cc3ccccn3)nc2c(=O)[nH]1`: the result in assay [19] and in [5] was inactive. In addition, the AC50 in [6] was 6.54 µM (active).

For the origin of these results see PubChem BioAssay (EPA / NIEHS).
